Screen size: about 48,000 compounds; about 13,000 (27%) showed an effect of 50% or more. The list shows a part of the results.

The experiment relates to Wolbachia pipientis. The experiment can be described thus: Anti-Wolbachia Cell-Based Screen. Particulars: 5 µM. Also noted: scale not given: in the data most compounds retested in dose-response had high values. It is filed as functional.
In the case of `Cc1ccc(CNC(c2cccc(F)c2)c2nccn2C)o1.Cl` (stereo unspecified), the “Percent Effect” value is listed as -1.716%.
Under `Cc1nc(NCCc2ccc(Cl)cc2)cc(C(=O)N2CCOCC2)n1` stands 8.895%; under `COc1ccc2c(c1)CC(C1CCOCC1)N(C(=O)c1ccn(C)n1)C2` (stereo unspecified), 107.8%.
Under `CCN(CC)C(=O)c1c(Cl)cnn1CC` stands 102.5%; under `CN(Cc1ccccn1)C(=O)c1nn(C)c2c1CCN(CC1CC1)C2.O=C(O)C(F)(F)F.O=C(O)C(F)(F)F.O=C(O)C(F)(F)F`, -10.9%.
Next, `CNC(=O)CS(=O)(=O)C1CCN(S(=O)(=O)c2cccnc2)CC1`: 10.97%; `Cc1cc(C)n(CC2CCCN2CCCS(=O)(=O)N(C)C)n1` (stereo unspecified): -14.18%.
In the case of `CCCSCC(=O)N1CCN(c2ccc(OC)cc2)CC1C` (stereo unspecified), the “Percent Effect” value came to 15.77%.
Next, `Cc1cc2cc(CNC(=O)c3cnn4c3OCCC4)ccc2[nH]1`: 3.624%; `Cc1cccc(CN2CCCC3(CCC(=O)N3CCN(C)C)CC2)n1.O=C(O)C(F)(F)F.O=C(O)C(F)(F)F` (stereo unspecified): 115.9%; `CC(=O)Nc1nc(C(=O)NC(C)c2ccc(C#N)cc2)cs1` (stereo unspecified): 80.7%.
In the case of `CCCS(=O)(=O)N1CCC2(CC1)CCn1c(-c3cnn(C)c3)cnc12.O=C(O)C(F)(F)F`, the “Percent Effect” value was -1.785%.
For the compound `CN(C)c1ncc(NC(=O)c2cccc(Nc3cnn(C)c3)c2)cn1`, the “Percent Effect” value is listed as -2.232%.
Under `Cn1cncc1CNC1CC2(CCN(CC3CC3)CC2)c2ccccc21.O=C(O)C(F)(F)F.O=C(O)C(F)(F)F` (stereo unspecified) stands -10.77%.
For `CN(C)CCNC(=O)c1cnc2c(c1)nc(-c1ccccc1Cl)n2C`, the “Percent Effect” value was -9.554%.
Turning to `O=C(O)C(F)(F)F.O=C(O)C(F)(F)F.O=C(O)c1cc2c(nc1-c1cncnc1)CCN(C1CCOC1)CC2` (stereo unspecified), the “Percent Effect” value is reported as -20.41%.
With `Nc1nc2c(c(NCc3nccs3)n1)CCN(CC1CCCC1)CC2`, the “Percent Effect” value is 99.65%.
Next, `Cn1c(C2CC2)nc2cc(NC(=O)C3CC=CC3)ccc21`: -5.037%; `COc1nc(C)c(C(=O)N2CCC(C(O)Cc3ccccc3)CC2)s1` (stereo unspecified): 114.7%; `O=C(NCC1CCN(C(=O)c2ccoc2)CC1)c1ccccc1Br`: -10.47%.
Next, `O=C(NCCN1CCOCC1)c1n[nH]c(=O)c2ccccc12`: 6.871%.
Under `CCOCC(=O)N1CCn2cc(CN(C)Cc3ccco3)nc2C1` stands -7.292%; under `Cc1ccc(NS(=O)(=O)c2cc3c(c(C(=O)O)c2)OCCO3)c(F)c1`, -7.996%; under `CCn1cc2c(n1)C(COCC1CC1)CN(C(=O)c1cnoc1C)C2` (stereo unspecified), -6.391%.
As for `O=C(NCCc1ccccc1)N1CCC(C2OCCO2)CC1`, the “Percent Effect” value is given as 12.73%.
Under `CN(C)c1ncccc1CNC(=O)N1CCCC1CN1CCCCC1` (stereo unspecified) stands 7.687%; under `CC(C)Cc1noc(CN(C)C[C@]2(O)CCCN3CCCC[C@@H]32)n1`, 1.802%; under `CCCOC(=O)NCCC1CN(c2cnn(C)c(=O)c2)CCO1` (stereo unspecified), 96.42%.
Next, `O=C(CCc1cc2n(n1)CCN(Cc1ncc[nH]1)C2)N1CCCC1`: 6.822%.
Next, `O=C(Nc1ccccc1OCCc1ccccn1)N1CC[C@@H](O)C1`: 116.1%.
As for `NC(=O)c1ccc(CN2CCCC(O)C2)cc1` (stereo unspecified), the “Percent Effect” value came to 1.38%.
Regarding `Cc1nc(C)n(CC(C)C(=O)N2CCC(N3CCC(O)CC3)CC2)n1` (stereo unspecified), the “Percent Effect” value is reported as -19.51%.
Under `Cc1occc1C(=O)N1C[C@@H]2CCCO[C@@H]2[C@H](NC(=O)CC2CC2)C1` stands 111.2%.
For `CCC(CNC(=O)Cc1cc(C)on1)Oc1cccc(F)c1` (stereo unspecified), the “Percent Effect” value is recorded as 6.278%.
Next, `CCC(O)CNc1ccc(-c2nc(CC(C)C)no2)cn1` (stereo unspecified): -5.208%.
Next, `CCN(Cc1cccc(F)c1)Cn1nc(C)c2c(C)onc2c1=O`: 123.6%; `Fc1ccc(CN2CCC(c3noc(-c4cnccn4)n3)CC2)cc1F`: 155.5%.
Next, `O=C(O)C(F)(F)F.O=C(O)C(F)(F)F.c1csc(CN2C[C@@H]3OCCN(CC4CCCO4)[C@@H]3C2)c1` (stereo partly specified): -7.067%; `O=C(O)c1cc(S(=O)(=O)Nc2ccc(Cl)cc2)cc2c1OCCO2`: -1.351%; `Cn1nnc2c1CCN(S(C)(=O)=O)C2COCc1ccccc1` (stereo unspecified): -3.39%.
In the case of `CCOc1ncnc2c1CCN(S(=O)(=O)CC)CC2`, the “Percent Effect” value was -16.86%.
Take `O=C(c1ccc(F)c(Cl)c1)N1C[C@@H]2CC[C@H](C1)N(Cc1ccccc1)C2`: the “Percent Effect” value is 2.522%.
Under `CC1CN(C)CCN1C(=O)c1ccn(-c2cccc(F)c2)n1` (stereo unspecified) stands 102.3%.
On to `Cc1ccc2oc(CN3CCn4nc(CCC(=O)O)cc4C3)c(C)c2c1`, for which the “Percent Effect” value is 5.001%.
Under `O=C(c1cocn1)N1C[C@@H]2COC[C@]2(COc2cccnc2)C1` stands 92.15%; under `Cc1nnc(CN(Cc2cccc(Cl)c2)C(C)C)o1`, -3.327%.
Next, `CCCSc1ncc(-c2nccn2CCO)cn1`: -55.57%; `Cn1cc(CNCCn2cccn2)c(-c2cccnc2)n1`: 3.416%.
Take `CN(C)S(=O)(=O)NCC1OCCc2cn(CC3CCOCC3)nc21` (stereo unspecified): the “Percent Effect” value is 2.181%.
Next, `Cc1[nH]c2c(C)ccc(C)c2c1CC(=O)NCCCNc1cccnc1`: -12.73%.
Under `O=C(N[C@@H]1CCN(c2ncc(Cl)cc2Cl)C[C@H]1O)c1cnccn1` stands -4.452%; under `COc1ccccc1S(=O)(=O)N1CCN(C)[C@@H]2CS(=O)(=O)C[C@@H]21`, -4.767%; under `Cc1ncnc(NCCCN2CCCCC2CO)c1C` (stereo unspecified), 93.53%.
With `CS(=O)(=O)NCc1cncc2c1CCN(C(=O)N1CCCC1)C2.Cl`, the “Percent Effect” value is 112.8%.
Under `COCC(C)NC(=O)c1cc(Br)c2c(c1)OCCO2` (stereo unspecified) stands -1.818%.
Next, `COc1c(C2CCCN2C(=O)c2ccoc2)c(C)nn1C` (stereo unspecified): 3.459%.
Under `CC(C)[C@H](NS(C)(=O)=O)C(=O)NCc1cc(-c2ccco2)n[nH]1` stands 84.23%.
Turning to `CNC(=O)C1(c2cnccn2)CCCN1C(=O)c1c(F)cccc1F` (stereo unspecified), the “Percent Effect” value is reported as 94.23%.
As for `O=C1NCCCCC1Sc1nnc(-c2cccnc2)n1C1CC1` (stereo unspecified), the “Percent Effect” value was -7.436%.
With `CC(C)(C#N)c1ccc(NS(=O)(=O)CC2CCCCO2)cc1` (stereo unspecified), the “Percent Effect” value worked out at -23.28%.
Next, `CC(=O)N1CCC2(CC1)CNc1ccc(F)cc12`: -3.15%.
Under `Cc1nn(C)c2nc(N3CCNC(=O)C3Cc3ccccc3)sc12` (stereo unspecified) stands 4.207%; under `Cc1nc(CN2C(=O)COC3(CCN(Cc4nccs4)CC3)C2C)cs1.O=C(O)C(F)(F)F` (stereo unspecified), -7.401%; under `CCC(C)(C)NC(=O)CN(C)C(c1cccc(F)c1)c1ccccn1` (stereo unspecified), 3.895%.
Consider `CCOC(=O)c1nnc2ccccc2c1N1CCOC(C)(C)C1`, for which the “Percent Effect” value was 7.014%.
Next, `Cc1cc(C)nc(CCNC(=O)[C@H]2CNC[C@@H](C(=O)N3CCCC3)C2)n1`: 4.192%.

The record behind these values is ChEMBL document CHEMBL3988442, “University of Dundee, Small-Polar-MMV Screening Library” (2021).
